# Calls of active or inactive are those of the source.
# How the values were obtained:
# [1] = compound effects on lung adenocarcinoma cell viability – A549, calcein-AM fluorescence, 48 h, basal, profiling panel (AID 1162); conditions: higher = more signal
# [2] = compound effects on differentiated 3T3-L1 adipocyte viability – cell-based, 3T3-L1 adipocytes, calcein-AM fluorescence, 48 h, basal, profiling panel (AID 1163); conditions: 3T3-L1 adipocytes viability, higher = more signal
# [3] = compound effects on hepatocellular carcinoma cell viability – HepG2, calcein-AM fluorescence, 48 h, basal, profiling panel (AID 1164); conditions: higher = more signal
# [4] = compound effects on multiple myeloma cell viability – MM1S, calcein-AM fluorescence, 48 h, basal, profiling panel (AID 1165); conditions: higher = more signal
# [5] = calcein-AM signal in unstimulated myeloma cells – cell-based, calcein-AM fluorescence, 48 h, PK04 Diversity Set, profiling panel (AID 1166); conditions: RPMI8226 myeloma viability, higher = more signal;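 also: cells grown under basal conditions without added stimulus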
# [6] = JC-1 mitochondrial signal, unstimulated HepG2 cells – cell-based, JC-1 fluorescence, 24 h, 100 nL compound, profiling panel (AID 1167); conditions: HepG2 mitochondrial potential, higher = more signal
# [7] = JC-1 mitochondrial signal, unstimulated adipocytes – cell-based, JC-1 fluorescence, 3T3-L1 adipocytes, 24 h, 100 nL compound, profiling panel (AID 1168); conditions: JC-1 mitochondrial fluorescence, higher = more signal, called active from +8 up or from −8 down
# [8] = JC-1 mitochondrial signal, unstimulated myeloma cells – cell-based, JC-1 fluorescence, RPMI8226, 24 h, 100 nL compound, profiling panel (AID 1169); conditions: JC-1 mitochondrial potential fluorescence, higher = more signal
# [9] = JC-1 mitochondrial signal, unstimulated MM1S myeloma – cell-based, JC-1 fluorescence, 24 h, 100 nL compound, profiling panel (AID 1170); conditions: MM1S mitochondrial potential, higher = more signal
# [10] = resazurin metabolic signal in A549 cells – cell-based, resazurin fluorescence, 24 h, PK04 Diversity Set, profiling panel (AID 1171); conditions: A549 viability, higher = more signal, called active from +8 up or from −8 down
# Also: test concentration not given here.
SMILES,z-score [1],z-score [2],z-score [3],z-score [4],z-score [5],z-score [6],z-score [7],z-score [8],z-score [9],z-score [10]
CCOC(=O)C[C@H]1[C@H](OC(=O)Cc2ccc3c(c2)OCO3)[C@@H](NC(=O)c2ccc3ccccc3c2)c2cc(OCCCO)ccc2N1C(=O)c1ccccc1,1.38,-0.377,0.778,-0.41,-0.377,1.27,1.14 (inactive),0.621,-0.334,0.859 (inactive)
C=C(/C(=C/C[C@@H](OC(C)=O)c1ccc(OCCO)cc1)c1cnc2ccccc2c1)C(C)C,2.72,1.39,1.25,-0.924,0.559,2.07,-1.27 (inactive),-0.139,-1.17,0.685 (inactive)
CCCCC=C[C@@H](NC(=O)Oc1cccc(C(F)(F)F)c1)c1ccccc1,-1.12,0.26,-0.568,-1.8,-3.36,-1.63,-0.585 (inactive),-0.799,-1.1,-0.665 (inactive)
COc1ccc(CCNC(=O)[C@@]2(C)c3ccccc3C(=O)N(Cc3cc(F)cc(C(F)(F)F)c3)[C@H]2c2ccc(CO)cc2)cc1,0.805,0.766,0.41,-1.86,-2.07,0.857,-0.633 (inactive),-0.601,1.08,0.396 (inactive)
CC(=O)n1cc(C(O)C2C=CC3C(=O)N(C)C(=O)C3N2Nc2ccccc2)c2ccccc21 (stereo not given),-0.617,-0.652,-0.804,0.305,-1.25,-1.58,-0.454 (inactive),-0.0553,0.118,-0.162 (inactive)
C=CC[C@]1(C(=O)NCCCOC)N=C(c2ccc(OCCCO)cc2)O[C@H]1c1ccccc1N=[N+]=[N-],-0.707,0.346,0.0592,-1.78,-1.47,0.111,1.06 (inactive),-0.68,-0.114,0.393 (inactive)
C=CCNC(=O)[C@@H]1[C@H]2C(=O)O[C@H](c3ccccc3)[C@H](c3ccccc3)N2[C@H](c2ccc(OCCO)cc2)[C@@]12C(=O)Nc1ccc(C#Cc3ccc(OC)cc3)cc12,-0.717,1.82,-0.969,-0.891,-1.86,-1.12,1.05 (inactive),-0.592,-0.913,-1.03 (inactive)
COc1ccc(C(=O)Nc2ccc(CN3C(=O)[C@@]4(O[C@@H](CCO)[C@H]([Si](C)(C)c5ccc(OC)cc5)[C@H]4C)c4ccccc43)cc2)cc1,-4.06,-0.736,-4.64,-2.64,-4.32,-2.53,1.16 (inactive),-1.12,-2.2,-3.84 (inactive)
C=C/C=C/[C@H]1C(=C)CN([C@@H](Cc2ccccc2)C(=O)OC)[C@@H]1[C@H](O)Cc1ccccc1,-0.0859,-0.178,-0.0232,-2.2,-1.52,-1.06,-0.882 (inactive),-0.317,0.165,-0.138 (inactive)
O=C1[C@H]2C=C(Br)[C@H](C[C@@H]2c2ccccc2)[C@@]12CO2,-1.18,-0.559,-0.675,-2.95,-2.49,-1.69,0.0869 (inactive),-0.323,-0.609,-0.541 (inactive)
O=C1NC(=O)C2C1C=CC(C(O)c1cccc3ccccc13)N2Nc1ccccn1 (stereo not given),0.428,-0.608,-0.32,0.002,-0.0565,0.15,-0.0987 (inactive),-0.216,-0.184,-0.721 (inactive)
C=CCNC(=O)[C@H]1[C@@H]2C(=O)O[C@@H](c3ccccc3)[C@@H](c3ccccc3)N2[C@@H](c2ccc(OCCO)cc2)[C@]12C(=O)Nc1ccc(C#CC3=CCCCC3)cc12,-1.03,1.66,-1.17,-1.99,-3.64,-1.43,2.5 (inactive),-1.13,-1.32,-0.829 (inactive)
C=CCC(OC(C)=O)[C@@H]1[C@@H](N(Cc2ccc(-c3ccccc3)cc2)C(=O)Cc2ccc(F)cc2)c2cc(OCCCO)ccc2N1C(=O)c1ccc(-c2ccccc2)cc1 (stereo not given in full),-0.861,0.779,1.87,0.784,1.16,3.77,1.54 (inactive),-0.714,-0.725,1.67 (inactive)
O=C1NC(=O)C2C1C=CC(C(O)Cc1ccccc1)N2Nc1ccc(Cl)cc1Cl (stereo not given),0.447,-0.0852,-1.57,-0.988,-0.388,-1.73,-0.00872 (inactive),-0.371,-0.375,-0.519 (inactive)
COc1ccc(C#Cc2ccc3c(c2)[C@]2(C(=O)N3)[C@H](c3ccccc3OCCO)N3[C@H](c4ccccc4)[C@H](c4ccccc4)OC(=O)[C@H]3[C@@H]2C(=O)O)cc1,0.1,0.143,-2.53,-3.32,-4.18,-3.62,2.54 (inactive),-0.93,-1.9,0.206 (inactive)
CC(C)(C)OC(=O)CC[C@@]1(C(=O)NCC(O)CO)N=C(c2ccc(OCCCO)cc2)O[C@@H]1c1ccccc1N=[N+]=[N-] (stereo not given in full),1.79,-0.309,1.34,-0.312,0.0549,1.73,2.9 (inactive),0.11,-0.884,0.642 (inactive)

SMILES,z-score [1],z-score [2],z-score [3],z-score [4],z-score [5],z-score [6],z-score [7],z-score [8],z-score [9],z-score [10]
CCCN1C(=O)[C@]2(CCS(=O)(=O)c3ccccc3)N=C(c3ccc(OCCCO)cc3)O[C@@H]2c2ccccc21,1.27,1.86,-0.801,0.0361,-1.97,0.28,-0.494 (inactive),-0.917,-1.28,-1.57 (inactive)
[N-]=[N+]=Nc1ccccc1C[C@]1(C(N)=O)N=C(c2ccc(OCCCO)cc2)O[C@H]1c1ccccc1,0.0914,0.124,-0.0857,-1.9,-0.495,-0.543,-0.387 (inactive),-0.265,-0.0874,0.453 (inactive)
Cc1ccc(C(C)CC(O)C2C=CC3C(=O)N(c4ccccc4)C(=O)C3N2Nc2ccc([N+](=O)[O-])cc2)o1 (stereo not given),-0.483,0.0852,0.268,-0.0308,-0.259,-0.414,-2.12 (inactive),-0.0508,-1.54,0.35 (inactive)
O=C1OCCC/C=C\[C@H]2OC34C=CCN(Cc5ccccc5)C(=O)[C@H]3N(CCCCCCO)C(=O)[C@@H]4C12 (stereo not given in full),2.3,0.0451,0.685,1.85,1.05,1.54,0.948 (inactive),0.44,-1.11,1.28 (inactive)
Cc1ccc(S[C@]2(C(=O)NC(C)C)CC(=O)N(Cc3ccccc3Cl)[C@@H]2c2ccc(CO)cc2I)cc1,-0.0542,-0.05,-0.125,-2.71,-1.58,-1.08,-0.443 (inactive),-0.195,-1.6,1.11 (inactive)
COCCOC(=O)N1C(=O)[C@@]2(c3cc(C#CCCO)ccc31)[C@H](C(=O)N1CCN(c3ncccn3)CC1)[C@H]1C(=O)O[C@H](c3ccccc3)[C@H](c3ccccc3)N1[C@@H]2c1ccccc1OCCO,0.703,0.701,-0.51,0.135,-0.192,0.107,0.675 (inactive),-0.324,-1.15,1.79 (inactive)
CCOC(=O)[C@H]1C/C=C/C[C@H](C(=O)OCC)C(=O)O[C@H]2[C@@H](OC)O[C@H](CO)[C@@H](OC(=O)Nc3ccc(C#N)cc3)[C@@H]2OC1=O,-2.47,1.37,-4.91,-3.15,-4.11,-2.79,1.14 (inactive),-0.975,-2.11,-4.98 (inactive)
Cc1ccc(C(C)CC(O)C2C=CC3C(=O)N(C)C(=O)C3N2NC(=O)OC(C)(C)C)o1 (stereo not given),0.987,-0.515,0.917,-0.193,-0.883,-0.768,-0.632 (inactive),-0.876,-0.357,0.543 (inactive)
C=C(COC)/C(=C/C[C@@H](OC(C)=O)c1ccc(CO)o1)c1cnc2ccccc2c1,-0.11,0.523,-0.856,0.0139,-0.672,-0.733,-0.306 (inactive),-0.33,1.33,-0.874 (inactive)
CCCC=C(CCC)[C@@H](NC(=O)Oc1ccc(F)cc1)c1ccc(C(=O)OC)cc1,-1.33,-0.609,0.0049,-1.43,-2.42,6.8,0.261 (inactive),-0.754,-1.44,0.717 (inactive)
CCOC(=O)C[C@H]1[C@H](OC(=O)Cc2ccc3c(c2)OCO3)[C@@H](NC(=O)c2ccc(-c3ccccc3)cc2)c2cc(OCCCO)ccc2N1C(=O)Cc1ccc(OC)cc1,2.24,0.53,1.09,0.704,1.1,2.33,0.242 (inactive),0.679,-1.03,-0.0841 (inactive)
NCCCCCNC(=O)[C@@H]1C[C@@H]2C(=O)NCC(=O)N2[C@@H]1c1ccc(O)cc1,0.685,-0.366,0.678,0.545,0.895,1.32,0.114 (inactive),-0.0558,-0.408,0.508 (inactive)
CC(C)(C)OC(=O)CC[C@]12N=C(c3ccc(OCCCO)cc3)O[C@H]1c1ccccc1N(CCS(=O)(=O)c1ccccc1)C2=O,1.16,0.308,1.44,-1.52,-0.568,-0.784,1.45 (inactive),-1.09,-0.719,-1.71 (inactive)
COCCCN1C(=O)[C@@]2(Cc3ccccc31)c1ccccc1C(=O)N(Cc1ccccc1C(F)(F)F)[C@H]2c1ccc(CO)cc1,-0.84,-1.15,-0.539,-0.155,-0.259,-0.451,0.801 (inactive),0.799,0.148,-0.356 (inactive)
CCOC(=O)[C@H]1CC=C2CC1C(=O)N1CCC[C@@H]1[C@@H]2O[Si](C)(C)C(C)(C)C (stereo not given in full),-1.63,0.312,-1.43,-2.85,-4.07,-2.25,-1.07 (inactive),-1.06,0.167,3.69 (inactive)

# — PubChem BioAssay
